Records with an inconclusive call do not appear. A call without a number means that no potency is given here. The source made the active and inactive calls. Calls follow the shape of the dose curve; as a rule, active = well fitted inhibition curve with a large enough effect; inconclusive = small, poorly fitted or top-dose-only effect; inactive = flat fitted curve, though single readings scatter.
What follows are molecules tested against Aldehyde dehydrogenase, mitochondrial (Homo sapiens) (UniProt P05091) (assay: qHTS for Inhibitors of the Aldehyde Dehydrogenase Family (ALDH2) Primary screen (AID 2061308; also: nearly all actives have a fitted effect of over 55% in size)). Conditions: ALDH2 enzyme inhibition qHTS, 1536-well; series mostly up to 56 µM.
`Cc1ccc(-c2cc(C(=O)Nc3ccc(S(N)(=O)=O)cc3)c3ccccc3n2)cc1C` was tested, and the Potency was “inactive”.
In the case of `CC(C)(C)NC(=O)Nc1nnc(-c2ccncc2)s1`, the Potency is reported as “inactive”.
For `CCOc1ccc(CCNC(=O)C2(c3ccccc3)CC2)cc1OCC`, the Potency was “inactive”.
In the case of `Cc1ccc(NS(=O)(=O)c2ccc3ccccc3c2)cc1C`, the Potency is reported as “inactive”.
`COc1ccc(S(=O)(=O)NC2CCN(C#N)CC2)cc1` was tested, and the Potency was “inactive”.
`O=C(N1CCc2cc([S+](=O)([O-])N3CCN([S+](=O)([O-])c4c(F)cccc4F)CC3)ccc2C1)C(F)(F)F` was tested, and the Potency was “inactive”.
For `COc1ccc(-c2nc3ccc(Cl)cc3c(=O)n2Cc2ccccc2)cc1COc1ccc(NC(C)=O)cc1`, the Potency was “inactive”.
`COc1cccc(C2c3c(ncn(-c4ccc(C(C)(C)C)cc4)c3=N)Oc3ccc4ccccc4c32)c1` (stereo not given) was tested, and the Potency was “inactive”.
`COCCN(CCOC)c1nc(C)nc2c1nc(-c1ccccc1)n2CC1CCN(C)CC1` was tested, and the Potency was “inactive”.
`Cc1noc(C)c1-c1ccc2ncnc(NCc3ccccc3C(F)(F)F)c2c1` was tested, and the Potency was “inactive”.
In the case of `Clc1ccccc1CSc1nc2ncc(Br)cc2[nH]1`, the Potency is reported as “inactive”.
In the case of `CC1=CC(=O)C2C(C)(C)CCCC2(C)C12CCC1(COC(=O)C1)O2` (stereo not given), the Potency is reported as “inactive”.
In the case of `N#Cc1cccc(-c2ccc(CNc3nc(-c4ccccc4C(F)(F)F)nc4ccccc34)cc2)c1`, the Potency is reported as “inactive”.
With `Cc1nc(NCc2ccccc2)c2nc(-c3ccccc3)n(CCN3CCCC3)c2n1` the Potency was “inactive”.
For `COc1ccc(C2c3c(n(CCCc4ccccc4)cnc3=N)Oc3ccc4ccccc4c32)cc1OC` (stereo not given), the Potency was “inactive”.
With `Cc1ccc(OCCn2c(CCNC(=O)Cc3cccc(F)c3)nc3ccccc32)cc1` the Potency was “inactive”.
In the case of `Fc1cc(F)cc(Nc2nc(NC3CCCC3)nc(C3CO3)n2)c1` (stereo not given), the Potency is reported as “inactive”.
With `Cc1ccc(C(=O)Nc2ccc(S(=O)(=O)Nc3nccs3)cc2)cc1C` the Potency was “inactive”.
For `CS(=O)(=O)c1ccc(C(=O)OCC(=O)N2CCOCC2)cc1[N+](=O)[O-]`, the Potency was “inactive”.
For `COc1cc(NS(=O)(=O)c2ccc(C)cc2)cc(C(=O)Nc2nc(-c3ccccc3)cs2)c1`, the Potency was “inactive”.
For `FC(F)(F)c1ccccc1-c1nc2c(c(NCc3ccc(-c4cccnc4)cc3)n1)CCC2`, the Potency was “inactive”.
In the case of `C=C(C)c1cc2c(s1)c1cnn(Cc3ccccc3F)c(=O)c1n2C`, the Potency is reported as “inactive”.
For `Cc1ccc(C(=O)Nc2ccc(N3CCCCC3)cc2)cc1`, the Potency was “inactive”.
For `Cc1cc(NS(=O)(=O)c2ccc(NC(=O)Cc3ccc4ccccc4c3)cc2)no1`, the Potency was “inactive”.
In the case of `Cc1cc2c(s1)c1cnn(Cc3ccccc3F)c(=O)c1n2Cc1ccccc1F`, the Potency is reported as “inactive”.
For `COc1ccccc1C1=Nn2c(nnc2-c2cccc(OC)c2OC)SC1`, the Potency was “inactive”.
`Cc1cc(C)nc(NC(=S)N2CCN(c3ccc(N4CCCC4)nn3)CC2)c1` was tested, and the Potency was “inactive”.
In the case of `Cc1cc2c(s1)c1cnn(Cc3ccc(F)c(F)c3F)c(=O)c1n2C`, the Potency is reported as “inactive”.
In the case of `Cc1ccc(S(=O)(=O)Nc2cc([N+](=O)[O-])ccc2C(=O)Nc2nc(-c3ccccc3)cs2)cc1`, the Potency is reported as “inactive”.
In the case of `Cc1cccc(CNc2ccnc(-c3cccc(C(F)(F)F)c3)n2)c1`, the Potency is reported as “inactive”.
In the case of `CCCC1CCN(C(=O)CC(c2ccc3c(c2)OCO3)c2c(O)cc(OC)cc2OC)C1` (stereo not given), the Potency is reported as “inactive”.
With `Cc1cnc(-c2ccccc2C(C)C)nc1NCC1CCN(C2COC2)CC1` the Potency was “inactive”.
In the case of `O=C1CCCC2=C1C(c1ccncc1Cl)N=C(Nc1nc3ccccc3o1)N2` (stereo not given), the Potency is reported as “inactive”.
With `Cc1cc(-c2cc(O)ccc2Cl)cc2nnc(Nc3ccc(OCCN4CCCC4)cc3)nc12` the Potency was “inactive”.
For `Cc1cc(C)n2ncc(C(=O)Nc3ccc4c(c3)OCCO4)c2n1`, the Potency was “inactive”.
`COc1ccc([S+](=O)([O-])N2CCCN([S+](=O)([O-])c3ccc(OC)c(N)c3)CC2)cc1N` was tested, and the Potency was “inactive”.
For `O=C1CCc2cc(S(=O)(=O)Nc3cccc(B(O)O)c3)ccc2N1`, the Potency was “inactive”.
In the case of `COc1ccc(C(=O)N(Cc2ccccc2)Cc2ccccc2)c(O)c1`, the Potency is reported as “inactive”.
For `CC1CC1C(=O)Nc1ccc([S+](=O)([O-])Nc2nccs2)cc1` (stereo not given), the Potency was “inactive”.
In the case of `O=C(OCC#CCSc1nnc(-c2ccc3ccccc3c2)o1)c1cccc(F)c1`, the Potency is reported as “inactive”.

Reference: PubChem BioAssay (NCATS)
